# From paper PMC9911399, “Two distinct binding modes provide the RNA-binding protein RbFox with extraordinary sequence specificity”
# Numbering of substitutions follows the chain as printed; changes in the protein carry UniProt numbers. Over roughly 16,000 sequences, “ka relative to ugcaugu” has its median near 0.0091; the highest 2% begin near 0.032. What follows is part of a selection rich in the highest values, with near analogues and random picks from the rest.
# T1: RBFOX1 RRM (Homo sapiens, UniProt Q9NWB1 109-208)
# T1 sequence: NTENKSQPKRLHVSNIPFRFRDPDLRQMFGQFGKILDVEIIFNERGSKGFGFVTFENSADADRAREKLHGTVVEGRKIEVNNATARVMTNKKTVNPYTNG
# B1: CUGCAGA (DNA:RNA)
# RNA: GGGAGACCGGAAUUCAGAUUGUCCCUGCAGAUUAAAUCCCGUCGUAGCCACCA
# DNA 1: CAATCTGAATTCCGGTCTCCC
# DNA 2: TGGTGGCTACGACGGGATT
# B2: AUUUAGA (DNA:RNA)
# RNA: B1 RNA with C25A, G27U, C28U
# DNA 1: CAATCTGAATTCCGGTCTCCC
# DNA 2: TGGTGGCTACGACGGGATT
# B3: GAACGUU (DNA:RNA)
# RNA: B1 RNA with C25G, U26A, G27A, A29G, G30U, A31U
# DNA 1: CAATCTGAATTCCGGTCTCCC
# DNA 2: TGGTGGCTACGACGGGATT
# B4: CGGCGCA (DNA:RNA)
# RNA: B1 RNA with U26G, A29G, G30C
# DNA 1: CAATCTGAATTCCGGTCTCCC
# DNA 2: TGGTGGCTACGACGGGATT
# B5: CCGCUCA (DNA:RNA)
# RNA: B1 RNA with U26C, A29U, G30C
# DNA 1: CAATCTGAATTCCGGTCTCCC
# DNA 2: TGGTGGCTACGACGGGATT
# B6: UUAGAAU (DNA:RNA)
# RNA: B1 RNA with C25U, G27A, C28G, G30A, A31U
# DNA 1: CAATCTGAATTCCGGTCTCCC
# DNA 2: TGGTGGCTACGACGGGATT
# B7: GUAUACC (DNA:RNA)
# RNA: B1 RNA with C25G, G27A, C28U, G30C, A31C
# DNA 1: CAATCTGAATTCCGGTCTCCC
# DNA 2: TGGTGGCTACGACGGGATT
# B8: CUGGCUG (DNA:RNA)
# RNA: B1 RNA with C28G, A29C, G30U, A31G
# DNA 1: CAATCTGAATTCCGGTCTCCC
# DNA 2: TGGTGGCTACGACGGGATT
# B9: UUGGCUC (DNA:RNA)
# RNA: B1 RNA with C25U, C28G, A29C, G30U, A31C
# DNA 1: CAATCTGAATTCCGGTCTCCC
# DNA 2: TGGTGGCTACGACGGGATT
# B10: GUGGCUG (DNA:RNA)
# RNA: B1 RNA with C25G, C28G, A29C, G30U, A31G
# DNA 1: CAATCTGAATTCCGGTCTCCC
# DNA 2: TGGTGGCTACGACGGGATT
# B11: CUGGCUC (DNA:RNA)
# RNA: B1 RNA with C28G, A29C, G30U, A31C
# DNA 1: CAATCTGAATTCCGGTCTCCC
# DNA 2: TGGTGGCTACGACGGGATT
# B12: UGGCUGU (DNA:RNA)
# RNA: B1 RNA with C25U, U26G, A29U, A31U
# DNA 1: CAATCTGAATTCCGGTCTCCC
# DNA 2: TGGTGGCTACGACGGGATT
# B13: CCCUGGC (DNA:RNA)
# RNA: B1 RNA with U26C, G27C, C28U, A29G, A31C
# DNA 1: CAATCTGAATTCCGGTCTCCC
# DNA 2: TGGTGGCTACGACGGGATT
# B14: GUGCUGU (DNA:RNA)
# RNA: B1 RNA with C25G, A29U, A31U
# DNA 1: CAATCTGAATTCCGGTCTCCC
# DNA 2: TGGTGGCTACGACGGGATT
# B15: UGGGCUC (DNA:RNA)
# RNA: B1 RNA with C25U, U26G, C28G, A29C, G30U, A31C
# DNA 1: CAATCTGAATTCCGGTCTCCC
# DNA 2: TGGTGGCTACGACGGGATT
# B16: CUGUGGC (DNA:RNA)
# RNA: B1 RNA with C28U, A29G, A31C
# DNA 1: CAATCTGAATTCCGGTCTCCC
# DNA 2: TGGTGGCTACGACGGGATT
# B17: UUGGCUG (DNA:RNA)
# RNA: B1 RNA with C25U, C28G, A29C, G30U, A31G
# DNA 1: CAATCTGAATTCCGGTCTCCC
# DNA 2: TGGTGGCTACGACGGGATT
# B18: CGGCUGU (DNA:RNA)
# RNA: B1 RNA with U26G, A29U, A31U
# DNA 1: CAATCTGAATTCCGGTCTCCC
# DNA 2: TGGTGGCTACGACGGGATT
# B19: UGGCUCU (DNA:RNA)
# RNA: B1 RNA with C25U, U26G, A29U, G30C, A31U
# DNA 1: CAATCTGAATTCCGGTCTCCC
# DNA 2: TGGTGGCTACGACGGGATT
# B20: CAUUUCG (DNA:RNA)
# RNA: B1 RNA with U26A, G27U, C28U, A29U, G30C, A31G
# DNA 1: CAATCTGAATTCCGGTCTCCC
# DNA 2: TGGTGGCTACGACGGGATT
# B21: UAUCCUA (DNA:RNA)
# RNA: B1 RNA with C25U, U26A, G27U, A29C, G30U
# DNA 1: CAATCTGAATTCCGGTCTCCC
# DNA 2: TGGTGGCTACGACGGGATT
# B22: GAGGAUC (DNA:RNA)
# RNA: B1 RNA with C25G, U26A, C28G, G30U, A31C
# DNA 1: CAATCTGAATTCCGGTCTCCC
# DNA 2: TGGTGGCTACGACGGGATT
# B23: GUAUACA (DNA:RNA)
# RNA: B1 RNA with C25G, G27A, C28U, G30C
# DNA 1: CAATCTGAATTCCGGTCTCCC
# DNA 2: TGGTGGCTACGACGGGATT
# B24: GUUGCGA (DNA:RNA)
# RNA: B1 RNA with C25G, G27U, C28G, A29C
# DNA 1: CAATCTGAATTCCGGTCTCCC
# DNA 2: TGGTGGCTACGACGGGATT
# B25: AUCUGUA (DNA:RNA)
# RNA: B1 RNA with C25A, G27C, C28U, A29G, G30U
# DNA 1: CAATCTGAATTCCGGTCTCCC
# DNA 2: TGGTGGCTACGACGGGATT
# B26: ACGGGUC (DNA:RNA)
# RNA: B1 RNA with C25A, U26C, C28G, A29G, G30U, A31C
# DNA 1: CAATCTGAATTCCGGTCTCCC
# DNA 2: TGGTGGCTACGACGGGATT
# B27: UGUGAUC (DNA:RNA)
# RNA: B1 RNA with C25U, U26G, G27U, C28G, G30U, A31C
# DNA 1: CAATCTGAATTCCGGTCTCCC
# DNA 2: TGGTGGCTACGACGGGATT
# B28: CCAGUCU (DNA:RNA)
# RNA: B1 RNA with U26C, G27A, C28G, A29U, G30C, A31U
# DNA 1: CAATCTGAATTCCGGTCTCCC
# DNA 2: TGGTGGCTACGACGGGATT
# B29: UCAGGUC (DNA:RNA)
# RNA: GGGAGACCGGAAUUCAGAUUGUCCUCAGGUCUUAAAUCCCGUCGUAGCCACCA
# DNA 1: CAATCTGAATTCCGGTCTCCC
# DNA 2: TGGTGGCTACGACGGGATT
# B30: GGAAAAU (DNA:RNA)
# RNA: B1 RNA with C25G, U26G, G27A, C28A, G30A, A31U
# DNA 1: CAATCTGAATTCCGGTCTCCC
# DNA 2: TGGTGGCTACGACGGGATT
# B31: CUAUCGG (DNA:RNA)
# RNA: B1 RNA with G27A, C28U, A29C, A31G
# DNA 1: CAATCTGAATTCCGGTCTCCC
# DNA 2: TGGTGGCTACGACGGGATT
# Biological target: T1, RBFOX1 RRM
# Experiment: EMSA; HiTS-Eq, 1 nM pool, 10 min; buffer printed only for the single-RNA assays: 10 mM Tris pH 7.5, 150 mM NaCl, 3.4 mM EDTA, 0.001% NP-40, 30 C
# Conditions: tags: His6 N-terminal (pET28a); label: 5' 32P
# Method in brief: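 Purified RbFox RRM, wild type or mutant, was incubated for 10 min in 50 µL with 1 nM of a 5′-radiolabelled RNA pool carrying 7 randomized nucleotides, whose flanks were annealed to DNA oligonucleotides, over a series of increasing protein concentrations. Unbound RNA was resolved on 8% native PAGE, cut out, reverse-transcribed, barcoded by PCR and sequenced on an Illumina HiSeq 2500. Relative association constants were derived from changes in read counts for each RNA species versus the control reaction and normalised to the cognate motif.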
row,Binder,binding signal
1,B1,0.0168 KA relative to UGCAUGU
2,B2,0.0108 KA relative to UGCAUGU
3,B3,0.0166 KA relative to UGCAUGU
4,B4,0.0121 KA relative to UGCAUGU
5,B5,0.00712 KA relative to UGCAUGU
6,B6,0.00773 KA relative to UGCAUGU
7,B7,0.0043 KA relative to UGCAUGU
8,B8,0.0348 KA relative to UGCAUGU
9,B9,0.0219 KA relative to UGCAUGU
10,B10,0.0289 KA relative to UGCAUGU
11,B11,0.0211 KA relative to UGCAUGU
12,B12,0.0395 KA relative to UGCAUGU
13,B13,0.011 KA relative to UGCAUGU
14,B14,0.021 KA relative to UGCAUGU
15,B15,0.0362 KA relative to UGCAUGU
16,B16,0.0106 KA relative to UGCAUGU

row,Binder,binding signal
1,B17,0.0406 KA relative to UGCAUGU
2,B18,0.0179 KA relative to UGCAUGU
3,B19,0.0197 KA relative to UGCAUGU
4,B20,0.00769 KA relative to UGCAUGU
5,B21,0.00279 KA relative to UGCAUGU
6,B22,0.0149 KA relative to UGCAUGU
7,B23,0.00201 KA relative to UGCAUGU
8,B24,0.0206 KA relative to UGCAUGU
9,B25,0.00557 KA relative to UGCAUGU
10,B26,0.0159 KA relative to UGCAUGU
11,B27,0.0227 KA relative to UGCAUGU
12,B28,0.00457 KA relative to UGCAUGU
13,B29,0.0155 KA relative to UGCAUGU
14,B30,0.00757 KA relative to UGCAUGU
15,B31,0.00622 KA relative to UGCAUGU
